# Laboratory results taken from PubChem BioAssay.
# Assay: RPMI8226 myeloma cell viability, profiling panel, resazurin fluorescence, basal, 24 h, PK04 Diversity Set (AID 1180);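 note: RPMI8826 multiple myeloma cell line at 5000 cells per well; test concentration not given here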
# Conditions: higher = more signal
row,Compound,z-score
1,CC(C)(C)OC(=O)CC[C@]1(C(=O)N2CCCCC2)COC(c2ccc(OCCCO)cc2)=N1,1.41
2,O=C1[C@@]23C=C(Br)[C@H](C[C@@H]2COC3)[C@@]12CO2,-0.373
3,O=C1C[C@@](C(=O)NCc2ccccc2)(c2ccc([N+](=O)[O-])cc2)[C@@H](c2ccc(CO)cc2I)N1CC12CC3CC(CC(C3)C1)C2,-2.62
4,O=C1C[C@@](C(=O)NCC(F)(F)F)(c2ccc([N+](=O)[O-])cc2)[C@@H](c2ccc(CO)cc2)N1CC12CC3CC(CC(C3)C1)C2,-2.92
5,CN1C(=O)C2C=CC(C(O)c3ccc(I)cc3)N(Nc3ccccc3)C2C1=O (stereo unspecified),-1.37
6,COc1cc(C(O)C2C=CC3C(=O)N(Cc4ccccc4)C(=O)C3N2n2cnnc2)cc(OC)c1OC (stereo unspecified),0.0011
7,C=C(COC)/C(=C/C[C@@H](OC(=O)c1ccncc1)c1ccccc1OCCO)c1cc(C(=O)OC)ccc1OC,-1.35
8,CC(C)C[C@@H]1NC(=O)[C@@]23C(=O)N[C@@H](Cc4ccccc4)C2[C@H](C)[C@@]2(C)O[C@H]2C3/C=C/C/C=C\CNC(=O)[C@@H](C)NC1=O (stereo partly specified),1.01
9,CCCNC(=O)[C@@]1(Sc2ccc(C)cc2)CC(=O)N(C(C)C)[C@@H]1c1ccc(CO)cc1I,-2.53
10,CN1C(=O)C2C(C1=O)C1C=C(CCCO)C2C(c2cccs2)N1Cc1cc2c(cc1Br)OCO2 (stereo unspecified),0.0707
11,C=C(CCCC)/C(=C/C[C@H](OC(C)=O)c1ccc(OCCO)cc1)c1cc(C(=O)OC)ccc1OC,0.621
12,COC(=O)[C@@]1(Cc2ccc(OC)cc2)[C@H]2c3cc(C(=O)N4CCCC4)n(Cc4ccc(OC(F)(F)F)cc4)c3C[C@H]2CN1C(=O)c1ccccc1,-2.54
13,CS(=O)(=O)CCOC(=O)C1=CC(CCCO)=CC(C2CC2)N(Cc2cccc(OC(F)(F)F)c2)C=C1C(=O)OCCS(C)(=O)=O (stereo unspecified),0.329
14,COC(=O)C1=CC(CCCO)=CC(C)N(Cc2cccc(OC(F)(F)F)c2)C=C1C(=O)OC (stereo unspecified),-0.123
15,[N-]=[N+]=NCc1ccccc1[C@@H]1OC(c2ccc(OCCCO)cc2)=N[C@]1(Cc1ccccc1)C(=O)NCCN1CCOCC1,-0.0015
16,CC(C)C(=C=CC[C@@H](O)c1cccc(OCCO)c1)C[C@@H](O)c1ccccn1,0.463

row,Compound,z-score
1,O=C(NCC(O)CO)[C@@]1(CCS(=O)(=O)c2ccccc2)COC(c2ccc(OCCCO)cc2)=N1 (stereo partly specified),-0.159
2,CCOC(=O)C1=C[C@@H](c2ccccc2)N(S(=O)(=O)c2ccc(C)cc2)[C@H]1c1ccccc1,-0.549
3,CC(C)OC(=O)CC(=O)CC(O)c1ccc([N+](=O)[O-])cc1 (stereo unspecified),-0.0948
4,COC(=O)C1N=C(c2ccc(OCCCO)cc2)N(c2ccccc2)O1 (stereo unspecified),1.22
5,NC(=O)NCC#Cc1ccc2c(c1)[C@]1(C(=O)N2)[C@H](C(=O)N2CCN(c3ncccn3)CC2)[C@H]2C(=O)O[C@H](c3ccccc3)[C@H](c3ccccc3)N2[C@@H]1c1ccc(OCCO)cc1,0.0901
6,[N-]=[N+]=Nc1ccccc1C[C@]1(C(=O)O)N=C(c2ccc(OCCCO)cc2)O[C@H]1c1ccccc1,-0.954
7,C=C(/C(=C/C[C@@H](OC(C)=O)c1ccc(OCCO)cc1)c1cc(C(=O)OC)ccc1OC)C(C)C,-0.161
8,COc1ccc(NC(=O)O[C@H]2[C@@H]3OC(=O)[C@H](Cc4cccc(Br)c4)C/C=C/C[C@@H](Cc4cccc(Br)c4)C(=O)O[C@H]3[C@@H](OC)O[C@@H]2CO)cc1,-0.517
9,[N-]=[N+]=NCc1ccccc1[C@H]1OC(c2ccc(OCCCO)cc2)=N[C@@]1(CCS(=O)(=O)c1ccccc1)C(=O)NCc1ccccc1,0.032
10,COc1cc(NN2C(C(O)C3CCCCC3)C=CC3C(=O)N(C)C(=O)C32)cc(OC)c1OC (stereo unspecified),-1.35
11,O=C1[C@@H]2[C@@H](CC(COc3ccccc3)=C3[C@@H](CCc4ccccc4)OB(O)C[C@@H]32)C(=O)N1Cc1ccccc1,-0.0577
12,O=C1OCCC=C[C@H]2OC34C=CCN(c5ccc(Cl)cc5)C(=O)[C@H]3N(CCCCCCO)C(=O)[C@@H]4C12 (stereo partly specified),1.23
13,CCOC(=O)C[C@H]1[C@H](OC(=O)c2ccccc2-c2ccccc2)[C@@H](NC(=O)c2ccc3ccccc3n2)c2cc(OCCCO)ccc2N1C(=O)c1ccccc1,0.303
14,COC(=O)[C@@]1(Cc2ccc(OC)cc2)[C@H]2c3cc(C(=O)N4CCCC4)n(Cc4ccc(S(C)(=O)=O)cc4)c3C[C@H]2CN1C(=O)c1ccccc1,-0.84
15,C=C[C@@H](C)[C@@H](OC(=O)Nc1ccc(SC)cc1)c1ccc(OCCO)cc1,0.0167
